{
  "source": "paper PMC12820563",
  "about": "“FoxP3 forms a head-to-head dimer in vivo and stabilizes its multimerization on adjacent microsatellites”",
  "note": "Over roughly 16,000 sequences, “rpm ratio (pull-down/input)” has its median near 0.5; the highest 2% begin near 5.5. This excerpt belongs to a sample that is enriched for the highest values.",
  "data": [
    {"molecular_target": "T1, MBP-FoxP3dN (Mus musculus, UniProt Q99JB6 188-423)", "T1 sequence": "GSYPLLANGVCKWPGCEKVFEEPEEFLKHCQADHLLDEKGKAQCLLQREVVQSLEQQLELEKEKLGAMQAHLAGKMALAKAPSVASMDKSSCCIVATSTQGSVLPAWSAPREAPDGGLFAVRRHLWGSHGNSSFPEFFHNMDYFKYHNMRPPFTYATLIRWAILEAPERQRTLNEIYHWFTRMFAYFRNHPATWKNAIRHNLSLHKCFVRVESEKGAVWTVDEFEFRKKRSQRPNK", "assay": "PD-seq (MBP pull-down with sequencing); 20 mM Tris-HCl pH 7.5, 100 mM NaCl, 1.5 mM MgCl2, 0.4 uM protein, 0.1 uM dsDNA library, 30 min, room temperature, amylose pull-down; high values mean tight binding", "settings": "protein: recombinant; tags: His6-MBP; chain copies: 2; dsDNA, one strand shown", "summary_of_the_method": "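Binding is reads-per-million enrichment of pull-down over input, with replicates pooled. It comes from 30 min room-temperature incubation in Tris pH 7.5 buffer with NaCl and MgCl2 of 0.4 µM His6-MBP-tagged, N-terminally truncated mouse FoxP3 or FoxP1 fragment from E. coli with 0.1 µM Klenow-filled degenerate double-stranded DNA library, followed by amylose resin capture, three washes and Illumina sequencing of the released DNA.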", "values": [
      {"sequence": "GATGATTGTTCTCCCAGCTGATGAATTCTCTGCCTCGAGTAAACAAATTTTCCTAATCTTTCTGTTCAAGCGCCATCTAC", "binding signal": "0.284 RPM ratio (pull-down/input)"},
      {"sequence": "GATGATTGTTCTCCCAGCTGATGAATTAGCACTTTCGAGTAAACAAATTTTCCTAATCTTTCTGTTCAAGCGCCATCTAC", "binding signal": "0.435 RPM ratio (pull-down/input)"},
      {"sequence": "GATGATTGTTCTCCCAGCTGATGAATTTCTGCATTCGAGTAAACAAATTTTCCTAATCTTTCTGTTCAAGCGCCATCTAC", "binding signal": "6.35 RPM ratio (pull-down/input)"},
      {"sequence": "GATGATTGTTCTCCCAGCTGATGAATTTGGCGACTCGAGTAAACAAATTTTCCTAATCTTTCTGTTCAAGCGCCATCTAC", "binding signal": "1.79 RPM ratio (pull-down/input)"},
      {"sequence": "GATGATTGTTCTCCCAGCTGATGAATTAGGACGCTCGAGTAAACAAATTTTCCTAATCTTTCTGTTCAAGCGCCATCTAC", "binding signal": "0.484 RPM ratio (pull-down/input)"},
      {"sequence": "GATGATTGTTCTCCCAGCTGATGAATTAGACAAATCGAGTAAACAAATTTTCCTAATCTTTCTGTTCAAGCGCCATCTAC", "binding signal": "0.417 RPM ratio (pull-down/input)"},
      {"sequence": "GATGATTGTTCTCCCAGCTGATGAATTGTTAGATTCGAGTAAACAAATTTTCCTAATCTTTCTGTTCAAGCGCCATCTAC", "binding signal": "0.635 RPM ratio (pull-down/input)"},
      {"sequence": "GATGATTGTTCTCCCAGCTGATGAATTATCATCGTCGAGTAAACAAATTTTCCTAATCTTTCTGTTCAAGCGCCATCTAC", "binding signal": "0.418 RPM ratio (pull-down/input)"},
      {"sequence": "GATGATTGTTCTCCCAGCTGATGAATTGTCGTAGTCGAGTAAACAAATTTTCCTAATCTTTCTGTTCAAGCGCCATCTAC", "binding signal": "0.56 RPM ratio (pull-down/input)"},
      {"sequence": "GATGATTGTTCTCCCAGCTGATGAATTACCCAACTCGAGTAAACAAATTTTCCTAATCTTTCTGTTCAAGCGCCATCTAC", "binding signal": "0.253 RPM ratio (pull-down/input)"},
      {"sequence": "GATGATTGTTCTCCCAGCTGATGAATTGCGACCGTCGAGTAAACAAATTTTCCTAATCTTTCTGTTCAAGCGCCATCTAC", "binding signal": "0.963 RPM ratio (pull-down/input)"},
      {"sequence": "GATGATTGTTCTCCCAGCTGATGAATTGTATTTTTCGAGTAAACAAATTTTCCTAATCTTTCTGTTCAAGCGCCATCTAC", "binding signal": "3.78 RPM ratio (pull-down/input)"},
      {"sequence": "GATGATTGTTCTCCCAGCTGATGAATTGCTCACATCGAGTAAACAAATTTTCCTAATCTTTCTGTTCAAGCGCCATCTAC", "binding signal": "0.686 RPM ratio (pull-down/input)"},
      {"sequence": "GATGATTGTTCTCCCAGCTGATGAATTCTTTGGCTCGAGTAAACAAATTTTCCTAATCTTTCTGTTCAAGCGCCATCTAC", "binding signal": "0.217 RPM ratio (pull-down/input)"},
      {"sequence": "GATGATTGTTCTCCCAGCTGATGAATTCATGATGTCGAGTAAACAAATTTTCCTAATCTTTCTGTTCAAGCGCCATCTAC", "binding signal": "0.987 RPM ratio (pull-down/input)"},
      {"sequence": "GATGATTGTTCTCCCAGCTGATGAATTTGCGTGTTCGAGTAAACAAATTTTCCTAATCTTTCTGTTCAAGCGCCATCTAC", "binding signal": "3.79 RPM ratio (pull-down/input)"},
      {"sequence": "GATGATTGTTCTCCCAGCTGATGAATTTTGTCGATCGAGTAAACAAATTTTCCTAATCTTTCTGTTCAAGCGCCATCTAC", "binding signal": "1.18 RPM ratio (pull-down/input)"},
      {"sequence": "GATGATTGTTCTCCCAGCTGATGAATTTTGTTTGTCGAGTAAACAAATTTTCCTAATCTTTCTGTTCAAGCGCCATCTAC", "binding signal": "7.3 RPM ratio (pull-down/input)"},
      {"sequence": "GATGATTGTTCTCCCAGCTGATGAATTGTGTATCTCGAGTAAACAAATTTTCCTAATCTTTCTGTTCAAGCGCCATCTAC", "binding signal": "6.36 RPM ratio (pull-down/input)"},
      {"sequence": "GATGATTGTTCTCCCAGCTGATGAATTGTCGCATTCGAGTAAACAAATTTTCCTAATCTTTCTGTTCAAGCGCCATCTAC", "binding signal": "6.14 RPM ratio (pull-down/input)"},
      {"sequence": "GATGATTGTTCTCCCAGCTGATGAATTGTATGTATCGAGTAAACAAATTTTCCTAATCTTTCTGTTCAAGCGCCATCTAC", "binding signal": "4.55 RPM ratio (pull-down/input)"},
      {"sequence": "GATGATTGTTCTCCCAGCTGATGAATTTATTATGTCGAGTAAACAAATTTTCCTAATCTTTCTGTTCAAGCGCCATCTAC", "binding signal": "5.83 RPM ratio (pull-down/input)"},
      {"sequence": "GATGATTGTTCTCCCAGCTGATGAATTCGTCCGTTCGAGTAAACAAATTTTCCTAATCTTTCTGTTCAAGCGCCATCTAC", "binding signal": "0.459 RPM ratio (pull-down/input)"},
      {"sequence": "GATGATTGTTCTCCCAGCTGATGAATTTAATACATCGAGTAAACAAATTTTCCTAATCTTTCTGTTCAAGCGCCATCTAC", "binding signal": "0.619 RPM ratio (pull-down/input)"},
      {"sequence": "GATGATTGTTCTCCCAGCTGATGAATTAACAGCCTCGAGTAAACAAATTTTCCTAATCTTTCTGTTCAAGCGCCATCTAC", "binding signal": "0.491 RPM ratio (pull-down/input)"},
      {"sequence": "GATGATTGTTCTCCCAGCTGATGAATTTTGTTTATCGAGTAAACAAATTTTCCTAATCTTTCTGTTCAAGCGCCATCTAC", "binding signal": "7.19 RPM ratio (pull-down/input)"},
      {"sequence": "GATGATTGTTCTCCCAGCTGATGAATTGTACCCATCGAGTAAACAAATTTTCCTAATCTTTCTGTTCAAGCGCCATCTAC", "binding signal": "0.472 RPM ratio (pull-down/input)"},
      {"sequence": "GATGATTGTTCTCCCAGCTGATGAATTTAAAGACTCGAGTAAACAAATTTTCCTAATCTTTCTGTTCAAGCGCCATCTAC", "binding signal": "0.245 RPM ratio (pull-down/input)"},
      {"sequence": "GATGATTGTTCTCCCAGCTGATGAATTTTTGTGTTCGAGTAAACAAATTTTCCTAATCTTTCTGTTCAAGCGCCATCTAC", "binding signal": "1.04 RPM ratio (pull-down/input)"},
      {"sequence": "GATGATTGTTCTCCCAGCTGATGAATTAGTACAGTCGAGTAAACAAATTTTCCTAATCTTTCTGTTCAAGCGCCATCTAC", "binding signal": "0.484 RPM ratio (pull-down/input)"},
      {"sequence": "GATGATTGTTCTCCCAGCTGATGAATTAGATCATTCGAGTAAACAAATTTTCCTAATCTTTCTGTTCAAGCGCCATCTAC", "binding signal": "0.534 RPM ratio (pull-down/input)"}
    ]}
  ]
}
